# Experimental data: the supplement of paper PMC10037445
# In all, about 2,900 compounds were measured (“NF-kB SEAP reporter activity, fold change vs agonist alone”: median about 0.99, highest 2% from about 2.6 on). This excerpt belongs to a sample that is enriched for the highest values.
# Legend:
# [1] = system: RAW-Dual; assay: NF-kB SEAP reporter activity, fold change vs agonist alone; higher = enhanced NF-kB activity
# Method in brief: (§1)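 RAW-Dual macrophages (50,000 cells/well in DMEM, 384-well plates) received 50 nL of library stock by pin tool, then a PRR agonist 1 h later, and were kept at 37 °C, 5% CO2. After 20 hours, supernatant was read for IRF by QuantiLuc luminescence and for NF-κB by QuantiBlue absorbance at 620 nm. Reporter activity is fold change over agonist-alone wells. Cytotoxic wells had IncuCyte confluency below 70% of agonist controls in both mask sets.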
# [2] = system: RAW-Dual; assay: NF-kB SEAP reporter activity, fold change vs agonist alone; cytotoxicity flag (confluency mask): not cytotoxic; higher = enhanced NF-kB activity
# Method in brief: as §1
# [3] = system: RAW-Dual; assay: NF-kB SEAP reporter activity, fold change vs agonist alone; cytotoxicity flag (confluency mask): cytotoxic (confluency <70% of control); higher = enhanced NF-kB activity
# Method in brief: as §1
# [4] = library stock concentration (final ~1000-fold dilution): 10 mM, cytotoxicity flag (confluency mask): not cytotoxic, agonist: Imiquimod (TLR7) […]
# [5] = library stock concentration (final ~1000-fold dilution): 10 mM, cytotoxicity flag (confluency mask): not cytotoxic, agonist: MPLA (TLR4) […]
# [6] = agonist: ODN 1826 (TLR9) 0.5 ug/mL
# [7] = agonist: Pam2CSK4 (TLR2/6) 0.1 ug/mL
# [8] = agonist: Pam3CSK4 (TLR2/1) 0.1 ug/mL
# [9] = library stock concentration (final ~1000-fold dilution): 10 mM, cytotoxicity flag (confluency mask): cytotoxic (confluency <70% of control), agonist: Imiquimod (TLR7) […]
# [10] = library stock concentration (final ~1000-fold dilution): 10 mM, cytotoxicity flag (confluency mask): cytotoxic (confluency <70% of control), agonist: MPLA (TLR4) […]
structure (smiles),measurement,setting,value
CCOC1OC(=O)CC1NC(=O)C1CCCN1C(=O)C(NC(=O)c1ccc(N)c(Cl)c1)C(C)(C)C (stereo not given),NF-kB SEAP reporter activity,[1]; [4],0.911
same,NF-kB SEAP reporter activity,[1]; [5],0.995
N#CC1CC2CC2N1C(=O)C(N)C12CC3CC(CC(O)(C3)C1)C2 (stereo not given),NF-kB SEAP reporter activity,[1]; [4],0.914
same,NF-kB SEAP reporter activity,[1]; [5],0.875
N#CC1CC2CC2N1C(=O)C(N)C12CC3CC(CC(O)(C3)C1)C2 (stereo not given) (library stock concentration (final ~1000-fold dilution): 10 mM),NF-kB SEAP reporter activity,[2]; agonist: LPS (TLR4) 0.1 ug/mL,1.1
same,NF-kB SEAP reporter activity,[2]; [6],0.964
same,NF-kB SEAP reporter activity,[2]; [7],0.892
same,NF-kB SEAP reporter activity,[2]; [8],1.05
CCn1c(-c2nonc2N)nc2c(C#CC(C)(C)O)ncc(OCC3CCCNC3)c21 (stereo not given) (library stock concentration (final ~1000-fold dilution): 10 mM),NF-kB SEAP reporter activity,[2]; agonist: LPS (TLR4) 0.1 ug/mL,1.91
same,NF-kB SEAP reporter activity,[2]; [6],0.943
same,NF-kB SEAP reporter activity,[2]; [7],1.73
same,NF-kB SEAP reporter activity,[2]; [8],1.89
CCn1c(-c2nonc2N)nc2c(C#CC(C)(C)O)ncc(OCC3CCCNC3)c21 (stereo not given),NF-kB SEAP reporter activity,[1]; [4],1.87
same,NF-kB SEAP reporter activity,[1]; [5],1.95
CC(C)Cc1ccc(C(C)C(=O)O)cc1.NCCCCC(N)C(=O)O (stereo not given) (library stock concentration (final ~1000-fold dilution): 10 mM water),NF-kB SEAP reporter activity,[2]; agonist: LPS (TLR4) 0.1 ug/mL,1.42
same,NF-kB SEAP reporter activity,[2]; [6],1.2
same,NF-kB SEAP reporter activity,[2]; [7],1.54
same,NF-kB SEAP reporter activity,[2]; [8],1.39
CC(C)Cc1ccc(C(C)C(=O)O)cc1.NCCCCC(N)C(=O)O (stereo not given),NF-kB SEAP reporter activity,"[1]; library stock concentration (final ~1000-fold dilution): 10 mM water, cytotoxicity flag (confluency mask): not cytotoxic, agonist: Imiquimod (TLR7) […]",0.969
same,NF-kB SEAP reporter activity,"[1]; library stock concentration (final ~1000-fold dilution): 10 mM water, cytotoxicity flag (confluency mask): not cytotoxic, agonist: MPLA (TLR4) […]",1.08
CCCCc1nc2cc(/C=C/C(=O)NO)ccc2n1CCN(CC)CC (library stock concentration (final ~1000-fold dilution): 10 mM),NF-kB SEAP reporter activity,[3]; agonist: LPS (TLR4) 0.1 ug/mL,4.93
same,NF-kB SEAP reporter activity,[3]; [6],1.54
same,NF-kB SEAP reporter activity,[3]; [7],0.93
same,NF-kB SEAP reporter activity,[3]; [8],1.99
CCCCc1nc(-c2ccc(OCCCN(CC)CC)cc2)cn1-c1ccc(Oc2ccc(Cl)cc2)cc1 (library stock concentration (final ~1000-fold dilution): 10 mM),NF-kB SEAP reporter activity,[3]; agonist: LPS (TLR4) 0.1 ug/mL,0.281
same,NF-kB SEAP reporter activity,[3]; [6],0.683
same,NF-kB SEAP reporter activity,[3]; [7],0.225
same,NF-kB SEAP reporter activity,[3]; [8],0.192
CCCCc1nc2cc(/C=C/C(=O)NO)ccc2n1CCN(CC)CC,NF-kB SEAP reporter activity,[1]; [9],2.43
same,NF-kB SEAP reporter activity,[1]; [10],2.67
CCCCc1nc(-c2ccc(OCCCN(CC)CC)cc2)cn1-c1ccc(Oc2ccc(Cl)cc2)cc1,NF-kB SEAP reporter activity,[1]; [9],1.53
same,NF-kB SEAP reporter activity,[1]; [10],1.02
CN1C2CCC1CC(OC(c1ccccc1)c1ccccc1)C2.CS(=O)(=O)O (stereo not given) (library stock concentration (final ~1000-fold dilution): 10 mM),NF-kB SEAP reporter activity,[2]; agonist: LPS (TLR4) 0.1 ug/mL,1.24
same,NF-kB SEAP reporter activity,[2]; [6],0.721
same,NF-kB SEAP reporter activity,[2]; [7],0.896
same,NF-kB SEAP reporter activity,[2]; [8],1.02
CN1C2CCC1CC(OC(c1ccccc1)c1ccccc1)C2.CS(=O)(=O)O (stereo not given),NF-kB SEAP reporter activity,[1]; [4],1.89
same,NF-kB SEAP reporter activity,[1]; [5],1.29
CC(NC(=O)CCC(F)(F)F)C(=O)NC1C(=O)N(CCO)c2ncccc2-c2ccccc21 (stereo not given) (library stock concentration (final ~1000-fold dilution): 10 mM),NF-kB SEAP reporter activity,[2]; agonist: LPS (TLR4) 0.1 ug/mL,1.05
same,NF-kB SEAP reporter activity,[2]; [6],0.863
same,NF-kB SEAP reporter activity,[2]; [7],0.99
same,NF-kB SEAP reporter activity,[2]; [8],1.16
CC(NC(=O)CCC(F)(F)F)C(=O)NC1C(=O)N(CCO)c2ncccc2-c2ccccc21 (stereo not given),NF-kB SEAP reporter activity,[1]; [4],0.822
same,NF-kB SEAP reporter activity,[1]; [5],1.06
CNCCCC12CCC(c3ccccc31)c1ccccc12.Cl,NF-kB SEAP reporter activity,[1]; [4],1.4
same,NF-kB SEAP reporter activity,[1]; [5],1.37
CNCCCC12CCC(c3ccccc31)c1ccccc12.Cl (library stock concentration (final ~1000-fold dilution): 10 mM),NF-kB SEAP reporter activity,[2]; agonist: LPS (TLR4) 0.1 ug/mL,1.55
same,NF-kB SEAP reporter activity,[2]; [6],0.443
same,NF-kB SEAP reporter activity,[2]; [7],0.537
same,NF-kB SEAP reporter activity,[2]; [8],0.603
CC(=O)c1ccc2c(c1)c1cc(C(C)=O)ccc1n2CCNC(C)C.Cl (library stock concentration (final ~1000-fold dilution): 10 mM),NF-kB SEAP reporter activity,[3]; agonist: LPS (TLR4) 0.1 ug/mL,0.329
same,NF-kB SEAP reporter activity,[3]; [6],0.209
same,NF-kB SEAP reporter activity,[3]; [7],0.0686
same,NF-kB SEAP reporter activity,[3]; [8],0.155
CC(=O)c1ccc2c(c1)c1cc(C(C)=O)ccc1n2CCNC(C)C.Cl,NF-kB SEAP reporter activity,[1]; [9],0.156
same,NF-kB SEAP reporter activity,[1]; [10],0.26
CC1(C)OC2COC3(COS(N)(=O)=O)OC(C)(C)OC3C2O1 (stereo not given) (library stock concentration (final ~1000-fold dilution): 10 mM),NF-kB SEAP reporter activity,[2]; agonist: LPS (TLR4) 0.1 ug/mL,0.898
same,NF-kB SEAP reporter activity,[2]; [6],1.01
same,NF-kB SEAP reporter activity,[2]; [7],0.955
same,NF-kB SEAP reporter activity,[2]; [8],1.12
CC1(C)OC2COC3(COS(N)(=O)=O)OC(C)(C)OC3C2O1 (stereo not given),NF-kB SEAP reporter activity,[1]; [4],0.928
same,NF-kB SEAP reporter activity,[1]; [5],0.824
COc1ccc(S(=O)(=O)Nc2cc(-c3c(O)ccc4ccccc34)c(O)c3ccccc23)cc1 (library stock concentration (final ~1000-fold dilution): 10 mM),NF-kB SEAP reporter activity,[2]; agonist: LPS (TLR4) 0.1 ug/mL,4.3
same,NF-kB SEAP reporter activity,[2]; [6],1.09
same,NF-kB SEAP reporter activity,[2]; [7],1.29
same,NF-kB SEAP reporter activity,[2]; [8],1.38
COc1ccc2cccc(CCNC(C)=O)c2c1,NF-kB SEAP reporter activity,[1]; [4],0.972
same,NF-kB SEAP reporter activity,[1]; [5],0.963
COc1c(O)c(C)cc2c1C(=O)c1c(O)cccc1C2=O,NF-kB SEAP reporter activity,[1]; [4],0.981
same,NF-kB SEAP reporter activity,[1]; [5],1.08
COc1ccc2cccc(CCNC(C)=O)c2c1 (library stock concentration (final ~1000-fold dilution): 10 mM),NF-kB SEAP reporter activity,[2]; agonist: LPS (TLR4) 0.1 ug/mL,1.33
same,NF-kB SEAP reporter activity,[2]; [6],1.09
same,NF-kB SEAP reporter activity,[2]; [7],1.03
same,NF-kB SEAP reporter activity,[2]; [8],1.19
COc1c(O)c(C)cc2c1C(=O)c1c(O)cccc1C2=O (library stock concentration (final ~1000-fold dilution): 10 mM),NF-kB SEAP reporter activity,[2]; agonist: LPS (TLR4) 0.1 ug/mL,1.19
same,NF-kB SEAP reporter activity,[2]; [6],1.02
same,NF-kB SEAP reporter activity,[2]; [7],1.04
same,NF-kB SEAP reporter activity,[2]; [8],1.01
COc1ccc(S(=O)(=O)Nc2cc(-c3c(O)ccc4ccccc34)c(O)c3ccccc23)cc1,NF-kB SEAP reporter activity,[1]; [4],1.17
same,NF-kB SEAP reporter activity,[1]; [5],1.61
